# Measurements as given in PubChem BioAssay (NCATS).
# “And” between values parts separate entries of the source, which are not always exact repeats. Identical values can stand only once. Inconclusive results are not listed. Some structures have more than one record in an assay (separate samples or runs), and their calls can disagree. The source made the active and inactive calls. Calls follow the shape of the dose curve; as a rule, active = well fitted cell-killing curve with a large enough effect; inconclusive = small, poorly fitted or top-dose-only effect, or effect the other way; inactive = no such curve, though single readings can be large or run the other way. Peptide text beside a SMILES is read from it. * marks the point of attachment. Cbz = O=C(OCc1ccccc1)*
# Experiment: Viability qHTS for spleen associated tyrosine kinase inhibitor (SYKi) drug resistant MV4-11 cells (AID 1963824); also: nearly all actives have a fitted effect of over 35% in size
# Conditions: SYKi-resistant MV4-11 viability, CellTiter-Glo, 72 h; series mostly up to 45 µM
# Summary of the method: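 SYK inhibitor-resistant MV4-11 AML cells, 500 per well, added to predispensed compounds and incubated 72 hr at 37 C, 5% CO2. Viability measured by CellTiter-Glo luminescence after 10 min at room temperature.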
# Potency is read from the fitted curve at half-maximal effect.
row,Compound,Potency
1,O=C1CCCC2=C1C(c1[nH]ncc1Cl)N=C(Nc1nc3ccccc3o1)N2 (stereo unspecified),14.6 µM (active) and 13.2 µM (active)
2,CCN1CCN(c2ccc(Nc3cc(N(C)C(=O)Nc4c(Cl)c(OC)cc(OC)c4Cl)ncn3)cc2)CC1,1.86 µM (active)
3,C[N+](C)(C)CC(=O)O,inactive
4,COCCCN1CCC(NC(=O)c2cc(Cl)c(N)c3c2OCC3)CC1,inactive
5,CNC(=O)c1ccc(Nc2ncc(C(F)(F)F)c(NCc3nccnc3N(C)S(C)(=O)=O)n2)cc1,291 nM (active) and 525 nM (active)
6,O=C1NC(=O)C(c2cnc3ccccn23)=C1c1cn2c3c(cccc13)CN(C(=O)N1CCOCC1)CC2,0.092 µM (active)
7,Cc1cc2c(s1)Nc1ccccc1N=C2N1CCN(C)CC1,23.1 µM (active)
8,CC1Cc2ccccc2N1NC(=O)c1ccc(Cl)c(S(N)(=O)=O)c1 (stereo unspecified),inactive
9,Nc1[nH]c(=O)ncc1F,inactive
10,CC1(C)O[C@H]2CC(=O)OC[C@]23[C@H]2CC[C@@]4(C)[C@H](c5ccoc5)OC(=O)[C@H]5O[C@]54[C@]2(C)C(=O)C[C@@H]13,inactive
11,O=C(/C=C\n1cnc(-c2cc(C(F)(F)F)cc(C(F)(F)F)c2)n1)NNc1cnccn1,1.18 µM (active)
12,CCCc1cc(C(N)=S)ccn1,inactive
13,C=C1C(=O)[C@@]23C(CC[C@@H]1[C@H]2O)[C@@]12CO[C@]3(O)[C@@H](O)[C@@H]1C(C)(C)CC[C@@H]2O (stereo partly specified),1.3 µM (active)
14,CCc1ccc(OCc2ccccc2C(=O)Nc2ccc3nc(C)cc(N)c3c2)cc1,2.09 µM (active)
15,CC(C)(C)c1nc2c3cc[nH]c(=O)c3c3cc(F)ccc3c2[nH]1,0.651 µM (active)
16,CO[C@@H]1C(N(C)C(=O)c2ccccc2)C[C@H]2O[C@]1(C)n1c3ccccc3c3c4c(c5c6ccccc6n2c5c31)C(=O)NC4=O (stereo partly specified),0.332 µM (active)
17,N#Cc1ccnc(Nc2cc(C3CCN(C4COC4)CC3)cc(N3CCC(F)(F)C3)n2)c1,2.06 µM (active) and 235 nM (active)
18,CC1(C)CCC(c2ccc(Cl)cc2)=C(CN2CCN(c3ccc(C(=O)NS(=O)(=O)c4ccc(N[C@H](CCN5CCOCC5)CSc5ccccc5)c(S(=O)(=O)C(F)(F)F)c4)cc3)CC2)C1,32.6 nM (active) and 118 nM (active)

row,Compound,Potency
1,CC(C)C[C@@H](C=O)NC(=O)[C@H](CC(C)C)NC(=O)[C@H](CC(C)C)NC(=O)OCc1ccccc1 (Cbz-Leu-Leu-Leu-aldehyde),1.05 µM (active)
2,CCCCS(=N)(=O)CCC(N)C(=O)O (stereo unspecified),17.1 µM (active)
3,O=C(O)CCNC(=O)c1ccc(N=Nc2ccc(O)c(C(=O)O)c2)cc1,inactive
4,CC(O)(C#Cc1ccc2c(c1)N(c1nc(N)ncc1Cl)CC2)c1nccs1 (stereo unspecified),10.3 µM (active)
5,CN1CCN(c2ccc(C(=O)Nc3n[nH]c4ccc(Cc5cc(F)cc(F)c5)cc34)c(NC3CCOCC3)c2)CC1,326 nM (active) and 372 nM (active) and 411 nM (active)
6,COc1c(C)cnc(Cn2cnc3c(Cl)nc(N)nc32)c1C,0.235 µM (active)
7,CCN(c1ccccc1)c1cc(NC)[n+](C)c(C)n1,18.6 µM (active)
8,CCCc1nn(C)c2c(=O)[nH]c(-c3cc(S(=O)(=O)N4CCN(C)CC4)ccc3OCC)nc12,18.6 µM (active)
9,CC1CCN(c2cc(N3CCN(C)CC3)ccc2NC(=O)c2cc(C#N)c[nH]2)CC1,11.8 µM (active)
10,C[C@H]1[C@@H](OC(=O)CCC(=O)O)O[C@@H]2O[C@@]3(C)CC[C@@H]4[C@H](C)CC[C@@H]1[C@@]24OO3,1.16 µM (active)
11,O=S(=O)(O)CCS,inactive
12,COCCNCCCn1c(C(=O)CF)c(-c2ccc(C)cc2)c2c(N)ncnc21,6.61 µM (active)
13,NCCCC(N)(C(=O)O)C(F)F (stereo unspecified),inactive
14,Nc1[nH]nc2nnc(-c3c(-c4ccccc4)nn4ccccc34)cc12,16.4 µM (active)
15,COC(=O)C1C2CC3c4[nH]c5cc(OC)ccc5c4CCN3CC2CC(OC(=O)c2cc(OC)c(OC)c(OC)c2)C1OC (stereo unspecified),11.8 µM (active)
16,Nc1nc2c(ncn2COC(CO)CO)c(=O)[nH]1,inactive
17,OC(CCN1CCCCC1)(c1ccccc1)C1CC2C=CC1C2 (stereo unspecified),inactive and 16.6 µM (active)
18,Cc1ccccc1-n1c(Cn2nc(-c3cccc(O)c3)c3c(N)ncnc32)nc2cccc(C)c2c1=O,11.6 µM (active)
